From PubChem BioAssay AID1159580 (chemical genetic matrix, 2015)
“And” between values parts separate entries of the source, which are not always exact repeats. Equal values may be shown once. Out of some 5,500 compounds screened, about 2,000 (36%) were called active. Inconclusive results (about 18%) are left out. No stated cut-off is given here; in the data, active means normalized growth mostly below about 0.91 (no sharp cut-off); inconclusive means no clear call, values can overlap the other calls; inactive means mostly above about 0.92. Some of the results follow.

Test: chemical genetic growth profiling, strain panel (AID 1159580);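 further: tested at 20 µM; growth read once vehicle control cultures reached saturation at 30 °C; 1 = growth at the plate median or of vehicle wells; lower values mean less growth of the strain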
Settings: S. cerevisiae deletion strains, growth OD

Measured: normalized growth

CC(=O)OC1CCC23C(=O)OC45CCC(C6=CC(=O)OC6)C4(C)CCC2C5CCC3(O)C1 (centres undefined)
inactive: locus YAL021C, strain ccr4, hits give low values 1 | locus YAL026C, strain drs2, hits give low values 0.979 | locus YAL030W, strain snc1, hits give low values 0.996 | locus YBL061C, strain skt5, hits give low values 0.975 | locus YBR009C, strain hhf1, hits give low values 0.998 | locus YBR021W, strain FUR4, hits give low values 1 | locus YBR023C, strain chs3, hits give low values 0.991 | locus YBR171W, strain sec66, hits give low values 0.953 | locus YBR229C, strain ROT2, hits give low values 1.01 | locus YBR231C, strain swc5, hits give low values 0.987 | locus YBR279W, strain paf1, hits give low values 1.01 | locus YCL011C, strain gbp2, hits give low values 1 | locus YCL016C, strain dcc1, hits give low values 1.04 | locus YCL029C, strain bik1, hits give low values 1.02 | locus YCL061C, strain MRC1, hits give low values 0.997 | locus YCL069W, strain vba3, hits give low values 0.979 | locus YCR088W, strain abp1, hits give low values 0.986 | locus YDL005C, strain med2, hits give low values 0.98 | locus YDL035C, strain GPR1, hits give low values 1.05 | locus YDL040C, strain nat1, hits give low values 0.99 | locus YDL074C, strain BRE1, hits give low values 1.1 | locus YDL101C, strain DUN1, hits give low values 1.01 | locus YDL185W, strain tfp1, hits give low values 0.992 | locus YDL192W, strain arf1, hits give low values 1.03 | locus YDR001C, strain nth1, hits give low values 0.991 | locus YDR069C, strain doa4, hits give low values 0.963 | locus YDR101C, strain arx1, hits give low values 1 | locus YDR137W, strain rgp1, hits give low values 1.03 | locus YDR159W, strain sac3, hits give low values 0.961 | locus YDR162C, strain NBP2, hits give low values 1.03 | locus YDR195W, strain ref2 0.943 | locus YDR297W, strain sur2, hits give low values 0.987 | locus YDR318W, strain mcm21, hits give low values 1.02 | locus YDR334W, strain swr1, hits give low values 0.959 | locus YDR335W, strain msn5, hits give low values 0.992 | locus YDR388W, hits give low values 0.998 | locus YDR392W, strain spt3, hits give low values 0.962 | locus YDR502C, strain sam2, hits give low values 1.02 | locus YEL003W, strain gim4, hits give low values 0.988 | locus YEL037C, strain rad23, hits give low values 0.97 | locus YEL061C, strain CIN8 (second series), hits give low values 0.981 | locus YER015W, strain faa2, hits give low values 0.977 | locus YER016W, strain bim1, hits give low values 0.994 | locus YER110C, hits give low values 0.997 | locus YER111C, strain swi4, hits give low values 0.95 | locus YER155C, strain BEM2 (second series), hits give low values 0.968 | locus YER155C, strain BEM2, hits give low values 1 | locus YER167W, strain BCK2, hits give low values 1.01 | locus YFR010W, strain ubp6, hits give low values 0.959 | locus YGL078C, strain dbp3, hits give low values 1 | locus YGL086W, strain mad1, hits give low values 1 | locus YGL167C, strain pmr1, hits give low values 0.978 | locus YGL173C, strain kem1, hits give low values 0.972 | locus YGL227W, strain vid30, hits give low values 0.994 | locus YGL240W, strain doc1, hits give low values 0.973 | locus YGL248W, strain PDE1, hits give low values 1.06 | locus YGL253W, strain hxk2, hits give low values 0.98 | locus YGR135W, strain pre9, hits give low values 0.997 | locus YGR252W, strain gcn5, hits give low values 1 | locus YHR013C, strain ard1, hits give low values 0.994 | locus YHR027C, strain rpn1, hits give low values 0.971 | locus YHR030C, strain SLT2, hits give low values 1.02 and 0.956 | locus YHR079C, strain IRE1 (second series), hits give low values 0.994 | locus YHR079C, strain IRE1, hits give low values 0.984 | locus YHR094C, strain hxt1, hits give low values 1 | locus YHR129C, strain ARP1, hits give low values 1.02 | locus YHR142W, strain chs7, hits give low values 1.02 | locus YHR200W, strain rpn10, hits give low values 1.01 | locus YIL066C, strain RNR3, hits give low values 1.03 | locus YIL073C, strain SPO22, hits give low values 1.11 | locus YIL125W, strain kgd1, hits give low values 1.02 | locus YIR030C, strain dcg1, hits give low values 1 | locus YJL092W, strain hpr5, hits give low values 0.971 | locus YJL095W, strain BCK1 (second series), hits give low values 0.96 | locus YJL095W, strain BCK1, hits give low values 1.08 and 0.965 | locus YJL115W, strain asf1, hits give low values 0.979 | locus YJL129C, strain trk1, hits give low values 0.973 | locus YJL134W, strain LCB3, hits give low values 1.01 | locus YJL154C, strain vps35, hits give low values 0.988 | locus YJL164C, strain tpk1, hits give low values 1.04 | locus YJL166W, strain qcr8, hits give low values 0.977 | locus YJL168C, strain set2, hits give low values 1.01 | locus YJL187C, strain SWE1 (second series), hits give low values 1.02 | locus YJR043C, strain POL32, hits give low values 1.05 | locus YJR066W, strain TOR1, hits give low values 0.883 | locus YKL009W, strain mrt4, hits give low values 1.02 | locus YKL068W, hits give low values 1.01 | locus YKL085W, strain MDH1 (second series), hits give low values 1 | locus YKL085W, strain MDH1, hits give low values 1 | locus YKL160W, strain elf1, hits give low values 1.06 | locus YKR001C, strain vps1, hits give low values 1.02 | locus YKR026C, strain gcn3, hits give low values 0.976 | locus YKR091W, strain srl3, hits give low values 0.994 | locus YLL001W, strain dnm1, hits give low values 1.01 | locus YLL026W, hits give low values 0.996 | locus YLL041C, strain sdh2, hits give low values 0.966 | locus YLR027C, strain aat2, hits give low values 0.988 | locus YLR039C, strain RIC1, hits give low values 1.23 | locus YLR058C, strain SHM2, hits give low values 1.02 | locus YLR102C, strain apc9, hits give low values 0.994 | locus YLR113W, strain HOG1, hits give low values 1.01 | locus YLR221C, strain rsa3, hits give low values 0.981 | locus YLR258W, strain gsy2, hits give low values 1 | locus YLR262C, strain YPT6 (second series), hits give low values 1.01 | locus YLR268W, strain sec22, hits give low values 1.02 | locus YLR320W, strain mms22, hits give low values 0.988 | locus YLR342W, strain FKS1 (second series), hits give low values 1.06 | locus YLR342W, strain FKS1, hits give low values 0.995 | locus YLR357W, strain rsc2, hits give low values 0.973 | locus YLR370C, strain arc18, hits give low values 0.986 | locus YLR371W, strain rom2, hits give low values 1.02 | locus YLR384C, strain iki3, hits give low values 0.997 | locus YLR418C, strain cdc73, hits give low values 1.06 | locus YML016C, strain PPZ1, hits give low values 1.01 | locus YML032C, strain rad52, hits give low values 1.01 | locus YML120C, strain ndi1, hits give low values 1.01 | locus YML124C, strain tub3, hits give low values 1.01 | locus YMR058W, strain fet3, hits give low values 0.988 | locus YMR078C, strain ctf18, hits give low values 1.01 | locus YMR125W, strain sto1, hits give low values 0.992 | locus YMR129W, hits give low values 0.986 | locus YMR205C, strain PFK2, hits give low values 1.01 | locus YMR223W, strain ubp8, hits give low values 1 | locus YMR231W, strain pep5, hits give low values 0.97 | locus YMR263W, strain SAP30, hits give low values 1.01 | locus YMR307W, strain GAS1, hits give low values 1.16 | locus YNL067W, strain RPL9B, hits give low values 0.999 | locus YNL071W, strain lat1, hits give low values 0.994 | locus YNL183C, strain NPR1, hits give low values 0.922 | locus YNL209W, strain ssb2, hits give low values 0.996 | locus YNL233W, strain BNI4, hits give low values 1.05 | locus YNL248C, strain rpa49, hits give low values 0.989 | locus YNL250W, strain rad50, hits give low values 1.03 | locus YNL271C, strain bni1, hits give low values 1.02 | locus YNL298W, strain CLA4, hits give low values 1.01 | locus YNL307C, strain MCK1, hits give low values 1.02 | locus YNL322C, strain KRE1 (second series), hits give low values 0.987 | locus YNR049C, strain mso1, hits give low values 0.967 | locus YNR052C, strain pop2, hits give low values 0.996 | locus YOL006C, strain TOP1, hits give low values 1.28 | locus YOL012C, strain htz1 0.952 | locus YOL147C, strain pex11, hits give low values 1.02 | locus YOR001W, strain rrp6, hits give low values 0.929 | locus YOR061W, strain CKA2, hits give low values 1.02 | locus YOR069W, strain VPS5, hits give low values 1 | locus YOR070C, strain gyp1, hits give low values 0.982 | locus YOR080W, strain dia2, hits give low values 0.98 | locus YOR083W, strain WHI5, hits give low values 1.06 | locus YOR106W, strain vam3, hits give low values 1.05 | locus YOR136W, strain idh2, hits give low values 0.997 | locus YOR144C, strain elg1, hits give low values 1 | locus YOR184W, strain ser1, hits give low values 1.02 | locus YOR231W, strain MKK1, hits give low values 0.976 | locus YOR265W, strain rbl2, hits give low values 0.996 | locus YOR270C, strain vph1, hits give low values 1 | locus YOR290C, strain snf2, hits give low values 1.02 | locus YOR316C, strain cot1, hits give low values 1.02 | locus YPL051W, strain arl3, hits give low values 0.967 | locus YPL055C, strain LGE1, hits give low values 1.09 | locus YPL078C, strain atp4, hits give low values 1.06 | locus YPL106C, strain sse1, hits give low values 1 | locus YPL240C, strain hsp82, hits give low values 0.979 | locus YPL241C, strain CIN2, hits give low values 1.02 | locus YPL256C, strain CLN2, hits give low values 0.975 | locus YPR119W, strain clb2, hits give low values 0.999 | locus YPR141C, strain kar3, hits give low values 0.997 | locus YPR163C, strain tif3, hits give low values 1.01 | locus YPR167C, strain met16, hits give low values 1.02 | strain wtn01, hits give low values 1
